Conditions in all cases: mRNA level, 48 h; actives raise or lower the signal
Read-out in assay [1]: growth arrest and DNA damage 45 (GADD45G), GADD45G (gene 10912)
Put plainly: LTEA_HepaRG_GADD45G: Life Technologies and Expression Analysis (LTEA) Assay for growth arrest and DNA damage 45 (GADD45G) using HepaRG (AID 2283499). Put shortly: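 GADD45G transcript level by qRT-PCR (housekeeping-normalized: ACTB, GAPDH, POLR2A) after 48 h chemical treatment of a single HepaRG lot in serum-free induction medium; eight-point half-log series up to 100 uM in 0.5% DMSO, duplicates, up- or down-regulation scored.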

Read-out in assay [2]: Glutamate-cysteine ligase regulatory (GCLM), GCLM (gene 2730)
Put plainly: LTEA_HepaRG_GCLM: Life Technologies and Expression Analysis (LTEA) Assay for Glutamate-cysteine ligase regulatory (GCLM) using HepaRG (AID 2283500). Put shortly:
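In this multiplexed HepaRG gene-expression assay, GCLM mRNA change after 48 h treatment (8 concentrations, max 100 uM) was scored against DMSO by bidirectional curve fitting.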

Read-out in assay [3]: Glutathione S-transferase M3 (GSTM3), GSTM3 (gene 2947)
Kind of assay: LTEA_HepaRG_GSTM3: Life Technologies and Expression Analysis (LTEA) Assay for Glutathione S-transferase M3 (GSTM3) using HepaRG (AID 2283501). Put shortly:
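GSTM3 transcript levels came from Fluidigm TaqMan qRT-PCR normalized to three housekeeping genes, fitted in both directions against DMSO. HepaRG cultures received chemicals for 48 h in serum-free induction medium (0.5% DMSO), 8 half-log concentrations up to 100 uM, duplicate.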

Read-out in assay [4]: Heat shock 70 kDa protein 1 (HSPA1A), gene 3303
Put plainly: LTEA_HepaRG_HSPA1A: Life Technologies and Expression Analysis (LTEA) Assay for Heat shock 70 kDa protein 1 (HSPA1A) using HepaRG (AID 2283502). Put shortly:
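An oxidative-stress marker readout: HepaRG cells treated 48 h in duplicate with an eight-point series (highest 100 uM) had HSPA1A mRNA quantified by TaqMan qRT-PCR. Activity was fitted in both directions using 0.5% DMSO as baseline.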

Read-out in assay [5]: Hypoxia-inducible factor 1-alpha (Homo sapiens) (UniProt Q16665)
Put plainly: LTEA_HepaRG_HIF1A: Life Technologies and Expression Analysis (LTEA) Assay for Hypoxia-inducible factor 1 (HIF1A) Trancription factor using HepaRG (AID 2283503). Put shortly: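 Gain- or loss-of-signal HIF1A mRNA changes are fitted against a DMSO baseline. HepaRG cultures receive eight concentrations, highest 100 uM, for 48 h in serum-free induction medium with 0.5% DMSO.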

Read-out in the next assay: HGF (gene 3082)
Put plainly: LTEA_HepaRG_HGF: Life Technologies and Expression Analysis (LTEA) Assay for Hepatocyte Growth Facto (HGF) using HepaRG (AID 2283505). Put shortly:
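HGF transcript was quantified by TaqMan qRT-PCR against three housekeeping genes after 48 h treatment of HepaRG cells. Exposure ran in duplicate over eight half-log steps topping at 100 uM in 0.5% DMSO vehicle.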

Read-out in assay [6]: Insulin Like Growth Factor 1 (IGF1), IGF1 (gene 3479)
Put plainly: LTEA_HepaRG_IGF1: Life Technologies and Expression Analysis (LTEA) Assay for Insulin Like Growth Factor 1 (IGF1) using HepaRG (AID 2283506). Put shortly: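 Endpoint: IGF1 mRNA change by qRT-PCR, housekeeping-normalized, fitted bidirectionally relative to 0.5% DMSO vehicle. Human HepaRG cells were treated 48 h in serum-free induction medium, eight half-log concentrations topping at 100 uM.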

Read-out in assay [7]: Intercellular Adhesion Molecule 1 (ICAM1), ICAM1 (gene 3383)
Kind of assay: LTEA_HepaRG_ICAM1: Life Technologies and Expression Analysis (LTEA) Assay for Intercellular Adhesion Molecule 1 (ICAM1) using HepaRG (AID 2283507). Put shortly:
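ICAM1 transcript levels measured by qRT-PCR, normalized to three housekeeping genes (ACTB, GAPDH, POLR2A), after 48 h chemical exposure of HepaRG cells. Duplicate eight-point half-log series from 100 uM in 0.5% DMSO; gain or loss fitted against vehicle.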

Read-out in assay [8]: Insulin-like growth factor-binding protein 1 (IGFBP1), IGFBP1 (gene 3484)
Kind of assay: LTEA_HepaRG_IGFBP1: Life Technologies and Expression Analysis (LTEA) Assay for Insulin-like growth factor-binding protein 1 (IGFBP1) using HepaRG (AID 2283508). Put shortly:
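Read-out is qRT-PCR transcript level normalized to three housekeeping genes, fitted in both directions against 0.5% DMSO. Differentiated HepaRG cells received eight half-log concentrations (top 100 uM) in duplicate for 48 h in serum-free induction medium.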

Read-out in assay [9]: Interleukin 6 (IL6), IL6 (gene 3569)
Kind of assay: LTEA_HepaRG_IL6: Life Technologies and Expression Analysis (LTEA) Assay for Interleukin 6 (IL6) using HepaRG (AID 2283509). Put shortly: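 Changes in IL6 mRNA, up or down relative to 0.5% DMSO controls, were derived from concentration-response curves in human HepaRG cells treated for 48 h at up to 100 uM, with ACTB, GAPDH and POLR2A as normalizers.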

Read-out in assay [10]: Interleukin 6 Receptor (IL6R), IL6R (gene 3570)
Kind of assay: LTEA_HepaRG_IL6R: Life Technologies and Expression Analysis (LTEA) Assay for Interleukin 6 Receptor (IL6R) using HepaRG (AID 2283510).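 For AC50: differentiated human HepaRG liver cells in serum-free induction medium.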 Put shortly:
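In this HepaRG screen, test chemicals act on cells for 48 h at up to 100 uM (eight half-log points, duplicate wells). IL6R expression is quantified by qRT-PCR after normalization to ACTB, GAPDH and POLR2A, with DMSO as baseline.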

Read-out in assay [11]: Potassium channel subfamily K member 1 (KCNK1), KCNK1 (gene 3775)
Kind of assay: LTEA_HepaRG_KCNK1: Life Technologies and Expression Analysis (LTEA) Assay for Potassium channel subfamily K member 1 (KCNK1) using HepaRG (AID 2283511). Put shortly: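 Human HepaRG cultures receive test chemicals for 48 h in 0.5% DMSO, top concentration 100 uM with half-log dilutions. Induction or suppression of KCNK1 mRNA relative to DMSO is derived by bidirectional fitting of qRT-PCR data.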

Read-out in assay [12]: Keratin 19 (KRT19), KRT19 (gene 3880)
Kind of assay: LTEA_HepaRG_KRT19: Life Technologies and Expression Analysis (LTEA) Assay for Keratin 19 (KRT19) using HepaRG (AID 2283512). Put shortly:
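KRT19 transcript measured by TaqMan qRT-PCR, referenced to three housekeeping genes, after HepaRG cells received test chemicals for 48 h. Eight half-log concentrations, top 100 uM, 0.5% DMSO vehicle; increases and decreases both fitted.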

Read-out in assay [13]: JUN Transcription Factor, JUN (gene 3725)
Put plainly: LTEA_HepaRG_JUN: Life Technologies and Expression Analysis (LTEA) Assay for JUN Transcription Factor using HepaRG (AID 2283513). Put shortly: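 Gene-expression endpoint: JUN mRNA (qRT-PCR, normalized to three reference genes) in HepaRG cultures treated 48 h with chemicals, duplicate wells, 100 uM maximum with half-log dilutions; bidirectional fitting relative to 0.5% DMSO.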

Read-out in assay [14]: Lipase C (LIPC), LIPC (gene 3990)
Kind of assay: LTEA_HepaRG_LIPC: Life Technologies and Expression Analysis (LTEA) Assay for Lipase C (LIPC) using HepaRG (AID 2283514). Put shortly: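 In this multiplexed gene-expression screen, human HepaRG cultures received test chemicals for 48 h across eight concentrations with 100 uM highest, in duplicate. Values reflect LIPC mRNA induction or suppression versus DMSO vehicle, from normalized qRT-PCR.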

Read-out in assay [15]: Lipoprotein lipase (LPL), LPL (gene 4023)
Put plainly: LTEA_HepaRG_LPL: Life Technologies and Expression Analysis (LTEA) Assay for Lipoprotein lipase (LPL) using HepaRG (AID 2283515). Put shortly:
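Concentration-response testing used half-log steps from 100 uM in 0.5% DMSO on human HepaRG cells, 48 h, duplicate wells. Phenobarbital 1 mM served as induction control; LPL mRNA was normalized to ACTB, GAPDH, POLR2A.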

Read-out in assay [16]: matrix metalloproteinase-10 (MMP10), MMP10 (gene 4319)
Put plainly: LTEA_HepaRG_MMP10: Life Technologies and Expression Analysis (LTEA) Assay for matrix metalloproteinase-10 (MMP10) using HepaRG (AID 2283517). Put shortly: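 In differentiated HepaRG cultures kept in 0.5% DMSO, test chemicals act for 48 h over an eight-point range with a top dose of 100 uM. Expression is then quantified by TaqMan RT-PCR against ACTB, GAPDH and POLR2A.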

Read-out in a further assay: MYC, MYC (gene 4609)
Put plainly: LTEA_HepaRG_MYC: Life Technologies and Expression Analysis (LTEA) Assay for MYC using HepaRG (AID 2283518). Put shortly:
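MYC transcript changes, up or down relative to 0.5% DMSO, from TaqMan qRT-PCR normalized to three housekeeping genes. Human HepaRG cultures received chemicals for 48 h at eight half-log concentrations up to 100 uM, in duplicate.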

Read-out in assay [17]: 3-Hydroxy-3-Methylglutaryl-CoA Synthase 2 (HMGCS2), HMGCS2 (gene 3158)
Kind of assay: LTEA_HepaRG_HMGCS2: Life Technologies and Expression Analysis (LTEA) Assay for 3-Hydroxy-3-Methylglutaryl-CoA Synthase 2 (HMGCS2) using HepaRG (AID 2283504). Put shortly: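 Readout is HMGCS2 transcript by qRT-PCR, housekeeping-normalised (ACTB/GAPDH/POLR2A) and fitted bidirectionally against 0.5% DMSO. Differentiated HepaRG cells received chemicals 48 h, duplicate wells, eight half-log concentrations topping at 100 uM.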

Structures are written as SMILES. Calls of active or inactive are those of the source. Rule for the calls: active = hit-call score of the fitted dose curve at least 0.9, where 1 is the maximum; inactive = score below 0.9.

Chain of Hypoxia-inducible factor 1-alpha (Homo sapiens) (Q16665 whole entry, looked up): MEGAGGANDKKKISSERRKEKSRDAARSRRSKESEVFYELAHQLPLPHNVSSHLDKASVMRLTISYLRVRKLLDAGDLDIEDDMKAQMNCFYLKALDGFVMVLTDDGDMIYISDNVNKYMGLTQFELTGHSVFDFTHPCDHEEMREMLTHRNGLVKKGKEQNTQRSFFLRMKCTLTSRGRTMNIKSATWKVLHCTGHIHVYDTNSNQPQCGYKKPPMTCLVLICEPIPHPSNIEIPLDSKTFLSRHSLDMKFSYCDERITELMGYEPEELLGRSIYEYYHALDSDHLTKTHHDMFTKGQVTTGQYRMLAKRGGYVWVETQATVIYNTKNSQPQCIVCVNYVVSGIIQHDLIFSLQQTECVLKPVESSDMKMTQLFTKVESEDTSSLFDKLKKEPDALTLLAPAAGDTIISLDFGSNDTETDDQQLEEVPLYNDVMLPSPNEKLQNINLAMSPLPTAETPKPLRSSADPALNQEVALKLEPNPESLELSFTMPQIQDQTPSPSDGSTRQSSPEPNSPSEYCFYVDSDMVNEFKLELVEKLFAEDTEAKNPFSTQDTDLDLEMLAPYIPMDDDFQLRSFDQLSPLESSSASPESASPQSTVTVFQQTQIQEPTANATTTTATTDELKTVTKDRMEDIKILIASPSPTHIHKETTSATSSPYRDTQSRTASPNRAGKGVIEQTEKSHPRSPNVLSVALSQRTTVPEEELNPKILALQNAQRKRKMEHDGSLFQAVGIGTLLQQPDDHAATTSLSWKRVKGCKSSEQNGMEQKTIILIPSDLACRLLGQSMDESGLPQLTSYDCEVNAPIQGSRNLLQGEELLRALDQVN

As to `COCCO`, the compound was classed as inactive (in [1]; in [2]; in assay [3]; in assay [4]; in assay [5]; with HGF (gene 3082)). Besides, the result in assay [6], in [7], in [8], in assay [9], in assay [10] and in assay [11] was inactive. The outcome in assay [12] was “inactive”; in assay [13], “inactive”; in [14], “inactive”; in assay [15], “inactive”; in assay [16], “inactive”; with MYC, MYC (gene 4609), “inactive”.

In the case of `C=CCOC(Cn1ccnc1)c1ccc(Cl)cc1Cl` (centres undefined), the AC50 (in general, the midpoint of the concentration-response curve, whichever way the signal moves) in [1] was 91.6 µM (active); in assay [5], 79.6 µM (active); in [17], 32.4 µM (active); in assay [6], 18.3 µM (active); in [7] it was 13.2 µM (active); in [8], 30 µM (active). Besides, the AC50 in assay [9] was 73.7 µM (active); in assay [10] it was 12.7 µM (active); in assay [11], 50 µM (active); in assay [12], 12.3 µM (active); in [13], 75.5 µM (active); in assay [15] it was 13.7 µM (active). For the same compound, the AC50 in assay [16] is 34.4 µM (active); with MYC, MYC (gene 4609), 36 µM (active). The outcome (in assay [2]; in assay [3]; in assay [4]; with HGF (gene 3082)) was inactive.

With `CC(C)CCCCCCc1ccc(O)cc1`, the compound was called inactive (in [1]; in assay [2]; in assay [3]; in [4]; in [5]; with HGF (gene 3082)). In addition, the compound was called inactive in [6], in [7], in assay [8], in assay [9], in assay [10] and in assay [11]. In addition, the outcome in assay [12] was “inactive”; in [13], “inactive”; in assay [14], “inactive”; in [15], “inactive”; in assay [16], “inactive”; with MYC, MYC (gene 4609), “inactive”.

The values are drawn from PubChem BioAssay (EPA / NIEHS).
